Data as given in PubChem BioAssay.
Calls of active or inactive are those of the source.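 How the source made its calls, unless noted: active means NADPH fluorescence slope more negative than the mean of all samples by about 3 SD, 99.7% confidence; inactive means the rest.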

Columns and labels:
[1] = inhibitors of TNFa-induced NFkB p65 translocation, primary screen, imaging, HUVEC, MLSMR starter and 10KST1 sets (AID 438;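 active means inhibition above 20% together with a positive visual image hit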;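 further: compound added about 3h40 before a 20 min TNFalpha stimulation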;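 on inhibition: signal is the nuclear over cytoplasmic p65 intensity ratio per well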); conditions: HUVEC TNFa-induced p65 nuclear translocation; cell count: measured here: nuclei count (cytotoxicity indicator), at 2.08 µM; inhibition: at 2 µM, stronger effect = higher value, 0% TNFa-plus-vehicle, 100% no-TNFa wells
[2] = inhibitors of mutant huntingtin aggregation, primary screen, imaging, exon1htt(103Q)mCFP cells, high-content imaging (AID 483;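 active means visual image review flags a hit and inhibition of aggregation exceeds 20%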;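 further: compound exposure lasted 3 days before fixation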;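 on nuclei count: percent of the per-plate median nuclei count of sample wells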); conditions: exon1htt(103Q)mCFP cell line, aggregate imaging, at 2 µM; inhibition of aggregation: stronger effect = higher value; nuclei count: measured here: cell count, toxicity
[3] = inhibitors of E-selectin induction by TNFa, primary screen, imaging, HUVEC, immunofluorescence, MLSMR starter and 10KST1 sets (AID 487;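 active means visually confirmed hit in the image check and inhibition above 20%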;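 on inhibition: signal is fraction of cell area covered by stained E-selectin grains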;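 on nuclei count: 100% = median nuclei count of all wells on the same plate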); conditions: HUVEC TNFalpha-induced E-selectin immunofluorescence imaging, at 2 µM; inhibition: stronger effect = higher value; nuclei count: measured here: cell number, toxicity
[4] = target: Voltage-gated potassium channel subunit beta-2 (Rattus norvegicus) (UniProt P62483); assay: KvBeta enzyme negative modulators, primary screen, biochemical, NADPH fluorescence (AID 622;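 active means fluorescence slope higher than the sample average by over 3 SD, cut at about -0.22 in these data, passing the limit was not always enough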;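 further: slope of raw intensity against log time taken from 70 to 1610 s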); conditions: recombinant KvBeta, 4-cyanobenzaldehyde reduction, at 10 µM, stronger effect = higher value
Voltage-gated potassium channel subunit beta-2 (Rattus norvegicus), sequence (P62483 whole entry, looked up): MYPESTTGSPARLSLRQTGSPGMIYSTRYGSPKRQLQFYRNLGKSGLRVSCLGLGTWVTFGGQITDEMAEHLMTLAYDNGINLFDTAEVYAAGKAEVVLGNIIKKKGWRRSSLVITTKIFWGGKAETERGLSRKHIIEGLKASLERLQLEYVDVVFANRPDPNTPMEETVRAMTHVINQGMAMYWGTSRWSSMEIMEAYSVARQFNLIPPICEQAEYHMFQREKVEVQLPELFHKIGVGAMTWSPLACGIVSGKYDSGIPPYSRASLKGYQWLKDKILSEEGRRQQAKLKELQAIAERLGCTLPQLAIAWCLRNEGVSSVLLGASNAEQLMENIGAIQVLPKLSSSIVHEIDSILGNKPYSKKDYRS

[5] = target: Voltage-gated potassium channel subunit beta-2 (Rattus norvegicus) (UniProt P62483); assay: KvBeta positive modulators, primary screen, biochemical, NADPH fluorescence (AID 623); conditions: Recombinant KvBeta, NADPH fluorescence decrease slope, 10 min; at 10 µM; stronger effect = lower value;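 further: fluorescence intensity change per second fitted from 20 to 320 s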
[6] = target: Alpha-2C adrenergic receptor (Homo sapiens) (UniProt P18825); assay: modulators of alpha2C/GIRK thallium flux, primary screen, cell-based, HEK293 alpha2C/GIRK1/2 (AID 624;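 active means fluorescence slope after compound addition differing from the mean of all screened samples at 99.7% confidence, in either direction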;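 further: slope of fluorescence ratio to pre-addition baseline per second over 15 to 24 s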); conditions: thallium flux BTC fluorescence, at 10 µM, actives lie on both sides
Alpha-2C adrenergic receptor (Homo sapiens), sequence (P18825 whole entry, looked up): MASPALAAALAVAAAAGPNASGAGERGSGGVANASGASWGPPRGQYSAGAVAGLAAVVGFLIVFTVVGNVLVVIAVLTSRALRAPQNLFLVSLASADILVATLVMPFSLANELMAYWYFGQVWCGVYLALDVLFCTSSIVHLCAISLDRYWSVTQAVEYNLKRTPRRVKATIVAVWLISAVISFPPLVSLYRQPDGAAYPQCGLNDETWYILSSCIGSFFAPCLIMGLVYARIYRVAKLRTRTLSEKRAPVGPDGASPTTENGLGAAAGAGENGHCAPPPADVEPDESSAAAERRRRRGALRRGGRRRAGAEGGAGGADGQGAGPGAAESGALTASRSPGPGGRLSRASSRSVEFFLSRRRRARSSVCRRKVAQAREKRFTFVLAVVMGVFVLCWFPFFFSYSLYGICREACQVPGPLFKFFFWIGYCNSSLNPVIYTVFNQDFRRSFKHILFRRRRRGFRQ

[7] = inhibitors of Sendai virus-induced IRF3 signaling, primary screen, TLR/RLR signaling modifier project, cell-based, Sendai virus stimulus, luciferase, 10K MLSCN set (AID 602276;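 active means inhibition at or above 50% at 10 µM; inactive means inhibition below 50%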;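 further: firefly luciferase from ISG56 promoter only with Renilla not read in this screen; 0% = Sendai virus plus DMSO and 100% = medium plus DMSO without virus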); conditions: HEK293 RL24 IRF3 luciferase reporter, at 10 µM, stronger effect = higher value
[8] = inhibitors of poly I:C-induced TLR3 signaling, primary screen, cell-based, poly I:C stimulus, luciferase, 10K MLSCN set (AID 602277;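 active means inhibition of the reporter signal at or above 50%; inactive means inhibition below 50%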); conditions: HEK293-TLR3 RL24 IRF3 luciferase reporter, at 10 µM, stronger effect = higher value

Row | SMILES | cell count [1] | inhibition [1] | inhibition of aggregation [2] | nuclei count [2] | inhibition [3] | nuclei count [3] | fluorescence slope [4] | NADPH fluorescence slope [5] | slope [6] | inhibition [7] | inhibition [8]
1 | C#CC1(O)CC(C)N(C)C(C)C1 (stereo not drawn) | 266 | -0.3% (inactive) | 41.8% (active) | 71.2% | -76% (inactive) | 186% | -0.606 (inactive) | 3.5e-06 (inactive) | 0.00632 (inactive) | 11% (inactive) | 17.2% (inactive)
2 | N#Cc1cnn(Cc2ccc(Cl)cc2)c1N | 628 | 4.5% (inactive) | -3.8% (inactive) | 110% | -28.9% (inactive) | 91.4% | -0.466 (inactive) | -5.6e-05 (inactive) | 0.00625 (inactive) | 7.9% (inactive) | 25.7% (inactive)
3 | CCOC(=O)c1[nH]c(C)c(C(=O)Nc2ccccc2C)c1C | 619 | 12.1% (inactive) | -101% (inactive) | 7.1% | -15.2% (inactive) | 94.8% | -0.603 (inactive) | -5.4e-05 (inactive) | 0.00703 (inactive) | 27.7% (inactive) | 11.1% (inactive)
4 | Cn1c(=O)oc2cc(S(=O)(=O)NC3CCN(Cc4ccccc4)CC3)ccc21 | 621 | -6.3% (inactive) | 59.7% (active) | 70.5% | -37.9% (inactive) | 99.7% | -0.57 (inactive) | 1.4e-06 (inactive) | 0.0068 (inactive) | 10.4% (inactive) | 33.8% (inactive)
5 | COc1cc(CN2CCSCC2)cc(OC)c1OC | 642 | -1.9% (inactive) | 12.3% (inactive) | 60.4% | -13.9% (inactive) | 98.2% | -0.486 (inactive) | 2.1e-05 (inactive) | 0.00258 (inactive) | -4.06% (inactive) | 20% (inactive)
6 | O=C1c2ccccc2-c2ccc(C(=O)N3CCOCC3)cc21 | 623 | -4.1% (inactive) | -6.2% (inactive) | 81.1% | -103% (inactive) | 101% | -0.235 (inactive) | -1.8e-05 (inactive) | 0.00393 (inactive) | 5.8% (inactive) | -1.97% (inactive)
7 | COc1cc(NC(=O)CC(C)C)ccc1NC(=O)c1ccco1 | 612 | -6% (inactive) | 10.4% (inactive) | 93.3% | 44.4% (inactive) | 47.6% | -0.605 (inactive) | 1e-05 (inactive) | 0.00539 (inactive) | -64.3% (inactive) | -135% (inactive)
8 | O=C(N1CCN(c2ccccc2F)CC1)C12CC3CC(CC(C3)C1)C2 | 242 | 3.4% (inactive) | -2.5% (inactive) | 99.4% | 17.9% (inactive) | 95% | -0.387 (inactive) | 2.5e-05 (inactive) | 0.00709 (inactive) | 7.35% (inactive) | 14.4% (inactive)
9 | Cc1occc1C(=O)N1CCN(c2ncccn2)CC1 | 347 | -12.5% (inactive) | 5% (inactive) | 102% | -117% (inactive) | 101% | -0.356 (inactive) | 6.9e-06 (inactive) | 0.00583 (inactive) | -8.62% (inactive) | 4.37% (inactive)
10 | Cc1nc(NC2=NCN(CCN3CCOCC3)CN2)nc2c(C)cccc12 | 417 | 4.5% (inactive) | -1.2% (inactive) | 72.4% | -24.5% (inactive) | 108% | -0.419 (inactive) | -3.7e-05 (inactive) | 0.00391 (inactive) | 23.8% (inactive) | 41.1% (inactive)
11 | O=C(Nc1cccc2ncccc12)c1ccc2c(c1)OCCO2 | 586 | 2.2% (inactive) | 11.1% (inactive) | 101% | -8.1% (inactive) | 81.2% | -0.46 (inactive) | -4.6e-05 (inactive) | 0.00308 (inactive) | -12.7% (inactive) | -8.56% (inactive)
12 | O=C(Nc1ccc(SC(F)F)cc1)c1ccc2nccnc2c1 | 823 | -1.3% (inactive) | 14.5% (inactive) | 101% | 55.1% (active) | 95% | -0.39 (inactive) | 2e-05 (inactive) | 0.00714 (inactive) | -15% (inactive) | -139% (inactive)
13 | COc1ccc(-n2nc(C(=O)NCC(=O)NCC3CCCO3)c3ccccc3c2=O)cc1 (stereo not drawn) | 355 | -1.7% (inactive) | 13.1% (inactive) | 91.3% | -15.9% (inactive) | 100% | -0.435 (inactive) | -1.9e-05 (inactive) | 0.0067 (inactive) | 16.2% (inactive) | 23.6% (inactive)
